Assay outcomes (PubChem)
Only some compounds are listed: those with a hit (about 2.9% of all), similar ones and a draw of the others.
HEK293 viab: GF-AFC viability counterscreen for inhibitors of alpha-synuclein gene (SNCA) expression. HEK-293-SNCA-luc viability, GF-AFC fluorescence, 24 h. Potency, µM (highest dose often 57.1 µM), for inactives: top-dose activity change, negative = cytotoxicity, most hits filed as cytotoxic. actives 0.12% (n = 150,000). AID 1671193, 2021;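 also: potency is read from the fitted curve at half-maximal effect; 0% = DMSO-treated cells and -100% = medium-only wells without cells; nearly all actives have a fitted effect of over 30% in size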
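Cytotoxicity counterscreen: after 24 h compound treatment of genome-edited SNCA-luciferase HEK-293 cells, live-cell protease substrate GF-AFC read by fluorescence after 30 min; activity scaled between DMSO (0%) and medium-only (-100%), curves Hill-fitted.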
IP6K1 inh: Primary qHTS assay for small molecule inhibitors of Inositol hexaphosphate kinase 1 (IP6K1); Inositol hexakisphosphate kinase 1 (Homo sapiens), Q92551; IP6K1 kinase, ADP-Glo luminescence, 2 h; stronger effect = lower value; activity change, % (series mostly up to about 58 µM); actives 0.81% (n = 140,000); AID 1645851, 2021; in the data active = activity change below about -25%; also: % is scaled to controls: 0 for no effect and ±100 for the full control effect
Target sequence (Q92551 whole entry, looked up): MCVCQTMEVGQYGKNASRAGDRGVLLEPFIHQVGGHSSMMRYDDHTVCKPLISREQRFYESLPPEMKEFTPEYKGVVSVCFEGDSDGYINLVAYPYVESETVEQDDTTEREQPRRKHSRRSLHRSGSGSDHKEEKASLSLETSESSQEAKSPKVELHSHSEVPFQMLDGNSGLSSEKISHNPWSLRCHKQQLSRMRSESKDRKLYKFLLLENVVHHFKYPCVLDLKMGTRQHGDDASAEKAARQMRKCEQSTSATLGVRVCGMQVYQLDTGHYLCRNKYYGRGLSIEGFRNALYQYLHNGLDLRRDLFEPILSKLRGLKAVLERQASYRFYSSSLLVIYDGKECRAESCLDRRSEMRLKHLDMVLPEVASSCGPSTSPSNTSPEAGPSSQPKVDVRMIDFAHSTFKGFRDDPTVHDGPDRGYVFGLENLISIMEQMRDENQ
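ADP-Glo luminescence measures ADP made by human IP6K1 during a 2 h RT reaction with ATP/IP6 (mix at 1.3 mM/130 uM); top library doses 57.5 and 19.1 uM final.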
KDM5B inh: Primary screen for KDM5B Histone Demethylases FDH-coupled qHTS | Potency, µM (highest dose often 57.7 µM), most hits filed as inhibitors | actives 2.6% (n = 220,000) | KDM5B demethylase, FDH-coupled NADH fluorescence (FDH is formaldehyde dehydrogenase) | Lysine-specific demethylase 5B (Homo sapiens), Q9UGL1; also: potency is read from the fitted curve at half-maximal effect; 0% is about no effect; nearly all actives have a fitted effect of over 70% in size
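Measured: NADH fluorescence change, 30 min, RT. System: KDM5BΔAP 200 nM final, H3K4me3 peptide, α-KG, Fe(II), ascorbate, NAD⁺ plus FDH, pH 7.5 HEPES. Compounds: titrated, 10 min pre-incubation with enzyme.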
SNCA expr inh: Primary qHTS assay for inhibitors of alpha-synuclein gene (SNCA) expression; HEK-293 SNCA-luciferase knock-in, luminescence, 24 h; actives 0.17% (n = 140,000); Potency, µM (top dose mostly 57.2 µM), without a hit: at the top dose activity change, negative = inhibition, actives largely listed as inhibitors;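 also: potency is read from the fitted curve at half-maximal effect; plate controls were DMSO cells for no effect and cell-free wells for full effect; nearly all actives have a fitted effect of over 45% in size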
* marks the source's active call; other numbers are inactive results; i = inactive; u = inconclusive; x = no result given; [ ] = another dose, or the depositor's remark. Unless noted, calls follow the shape of the dose curve; as a rule, active = well fitted curve in the direction sought with a large enough effect; inconclusive = small, poorly fitted or top-dose-only effect, or another doubt; inactive = no such curve, though single readings can be large; an effect the other way counts as inactive or inconclusive.

SMILES	HEK293 viab	IP6K1 inh	KDM5B inh	SNCA expr inh
COc1ccc(-c2ccc3ncc(Nc4ccccc4F)n3n2)cc1OC	-11%[87.6 µM]	-17	i	-11%[87.6 µM]
COc1ccc(CC(=O)NC(C)C(=O)N2CCN(c3ccccn3)CC2)cc1 (centres undefined)	-1%	22	32µM*	-16%
COc1ccc(NC(=O)Cn2ccn3nc4c(c3c2=O)CCCCC4)cc1Cl	0%	7	28µM*	1%
Cn1cc(CN[C@H]2[C@H](O)[C@H](O)C[C@@H]2c2ccc(N3CCOCC3)nc2)cn1	-13%[87.6 µM]	-1	40µM*	3%[87.6 µM]
Cc1cc(C)cc(NC(=O)CSCc2cc(=O)n3ccsc3n2)c1	x	x	i	x
Cc1ccc(C)c(-c2cc3c(=O)n(CCNC(=O)c4ccc(N(C)C)cc4)ccn3n2)c1	1%	-6	35µM*	u
CC(=O)N1CCCC1c1nc2ccccc2n1Cc1cccc(C)c1 (centres undefined)	-11%	8	i	7%
N#Cc1cc2c(=O)n(CCc3n[nH]c4c3CCCC4)ccc2[nH]c1=O	1%	28	32µM*	-4%
COCCN(Cc1ccccn1)C(=O)c1ccc2c(c1)ncn2C	-4%	33	i	2%
CN1CCN(Cc2ccc(-c3cnc4c(OCc5ccccc5)nccn34)cc2)CC1	-14%[87.6 µM]	-1	32µM*	26%[87.6 µM]
O=C(NCc1nnc2cc(-c3nc(C4CC4)no3)ccn12)c1ccccc1Cl	-4%	36	22µM*	-29%
CCn1c(CO)nnc1C1CC(NC(=O)c2scc3c2CCCC3)C1 (centres undefined)	-20%	2	i	-19%
O=C(CCn1nc(-c2ccccc2)c2ccccc2c1=O)Nc1cccc2ccccc12	x	x	i	x
CCn1ccc(C(=O)N2CCCC3(C2)Nc2cccnc2NC3=NCc2ccccc2)n1 (centres undefined)	6%	0	28µM*	u
CN1CCCC1CCNc1nccc(-c2cnn(-c3ccc(F)cc3)c2)n1 (centres undefined)	3%	5	28µM*	10%
Fc1cccc(-c2nc(-c3ccccc3)no2)c1	x	x	i	x
CCOC(=O)c1[nH]c2c(c1Cc1ccccc1)C(=O)CC(c1ccc(C(C)(C)C)cc1)C2 (centres undefined)	8%	17	i	0%
Cc1cc(C)c(C(=O)N[C@H](C2CCNCC2)C2CC(O)C2)c(C)c1 (some centres undefined)	0%	27	i	-15%
FC(F)(F)Oc1cccc(CN2CCC[C@H]2c2nc(-c3ccc(N4CCOCC4)nc3)no2)c1	2%	6	28µM*	3%
CC(C)c1nccn1CCCNC(=O)c1ccc(-c2ccc(F)cc2)nc1	u	-5	i	4%
CCc1ccccc1-n1nc(-c2c(C)nc3scc(CC(=O)NCc4ccco4)n3c2=O)cc1C	1%	6	28µM*	-15%
CC(C)NC(=O)c1cc(-c2ccc(S(C)(=O)=O)cc2)c2cnn(C)c2n1	5%	-8	89µM*	-20%
COc1ccc(C(CNC(=O)c2ccc(F)cc2)N2CCCC2)cc1 (centres undefined)	4%	3	u	34%
O=S1(=O)CCN(Cc2cn(C[C@H]3C[C@@H](NCc4cccnc4)[C@H](O)[C@@H]3O)nn2)CC1	-6%	10	u	-22%
O=C(CC1CCCCC1)NCc1nnc2cc(-c3nc(C4CC4)no3)ccn12	1%	32	14µM*	5%
SMILES	HEK293 viab	IP6K1 inh	KDM5B inh	SNCA expr inh
O=c1cc(N2CCOCC2)oc2c(-c3ccccc3F)nccc12	u	-21	u	-3%[87.6 µM]
c1ccc(OCCn2c(CN3CCCCCC3)nc3ccccc32)cc1	x	x	i	x
Cc1cccc(NC(=O)Nc2ccc(C)n(CC(=O)Nc3ccc(C)c(C)c3)c2=O)c1	-27%	4	i	10%
CC(C)n1nc(OC(C)(C)C(=O)NCCc2ccccn2)c2cc(CN3CCOCC3)ccc21	-8%	8	28µM*	0%
COc1ccc(NC2=CC(=O)CC(c3ccccc3)C2)c(OC)c1 (centres undefined)	x	x	i	x
CCCNc1cc(N2CCC(CCC(=O)NCC)CC2)ncn1	-15%	12	i	2.5µM*
Cc1cccc(CC(=O)Nc2cccc(-c3nc4cccnc4s3)c2)c1	-12%	30	u	141%
COc1ccccc1-c1cc(C(=O)NCCc2ccc(Cl)cc2)nc2c1cnn2C	-1%	-5	79µM*	23%
CNC(=O)c1cccc(-c2cnc(Nc3ccc(N4CCOCC4)cc3)c3c2CCO3)c1	-23%[87.6 µM]	-19	u	96%[87.6 µM]
COCCNC(=O)Cc1csc2nc(C)c(-c3cc(C)n(-c4ccccc4F)n3)c(=O)n12	2%	19	28µM*	6%
O=c1cc(N2CCOCC2)oc2c(NCC3CCOCC3)nccc12	u	-10	32µM*	u
COCc1cn(C[C@H]2C[C@@H](NCc3cccnc3)[C@H](O)[C@@H]2O)nn1	-3%[87.6 µM]	5	35µM*	u
COc1cccc(Nc2ccc3c(n2)C(C)(C(=O)NCc2cccs2)CN(C)C3)c1 (centres undefined)	-20%[87.6 µM]	-8	28µM*	-4%[87.6 µM]
O=C(Nc1cccc(-c2nc3cc(Cl)ccc3o2)c1)c1cc([N+](=O)[O-])ccc1N1CCOCC1	-6%	1	i	43%
Cc1noc(-c2cccs2)c1C(=O)NC(C)c1ccccc1 (centres undefined)	5%	4	25µM*	-27%
COc1cccc(-c2cc3c(=O)n(CCNC(=O)c4cc(C)cc(C)c4)ccn3n2)c1	-13%	-12	32µM*	41%
Cc1ccc(C2c3c(oc4ccccc4c3=O)C(=O)N2c2nnc(C)s2)cc1 (centres undefined)	-9%	17	i	-1%
CCCc1noc(-c2ccn3c(CNC(=O)c4ccc(C)c(C)c4)nnc3c2)n1	7%	13	4.5µM*	-16%
Cc1ccccc1-c1cc(C(=O)NCc2cccnc2)c2c(c1)N(C)CCO2	-18%[87.6 µM]	-18	35µM*	u
Cc1ccc(-c2c(C(=O)NCCc3ccc(Cl)cc3)nc3sccn23)cc1	-9%	11	x	-7%
COc1cccc(C(=O)N[C@@H]2CN(c3ccccn3)C[C@H]2CN(C)C)c1	-9%	7	28µM*	-22%
CCc1ccc(C(=O)COC(=O)CNC(=O)c2ccccc2)cc1	x	x	i	x
CCOc1ccc(-c2cc3c(=O)n(CCNC(=O)Cc4cccs4)ccn3n2)cc1	-13%	-9	32µM*	30%
Cn1ccnc1CN1C[C@@H](F)[C@@H](OCc2nc3ccc(F)cc3[nH]2)C1	9%[87.6 µM]	13	u	1%[87.6 µM]
